High-throughput results (PubChem BioAssay)
mHTT-CaM PPI inh – disrupts binding of mutant huntingtin to calmodulin. P42858. AID 1671202. AlphaScreen His-mHTT/GST-CaM binding, luminescence. inhibition, % at 15 µM. 190,000 tested, 3.6% active;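 further: 0% = both proteins with DMSO and 100% = one protein alone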
Pf apPOL inh – Pf-apPOL DNA polymerase inhibition; Recombinant Pf-apPOL, molecular beacon fluorescence, 1.5 h; inhibition, % at 10 µM; 210,000 tested, 0.25% active
* = called active by the depositor; . = not tested or not shown; ! = a repeat was not active. Sampled rows, rich in hits. Any-hit rate of the full collection: about 3.6%. No stated cut-off is given here; in the data, active means inhibition above about 50%; inactive means the rest.

SMILES	mHTT-CaM PPI inh	Pf apPOL inh
O=[N+]([O-])c1cc([N+](=O)[O-])c2oc(-c3ccccc3)c(Br)c2c1O	96*	-1
NC(=O)c1c(NC(=O)CN2C(=O)c3ccccc3C2=O)sc2c1CCCC2	4	4
Cc1ccc2cccc(OCc3ccccc3)c2n1	-6	10
Cc1nnc(NC(=O)CCc2csc(NC(=O)c3ccco3)n2)s1	2	0
N#Cc1c(SCC(N)=O)nsc1SCC(N)=O	0	0
COc1ccc(Cl)cc1S(=O)(=O)NCCC1CCN(C(=O)c2ccccc2)CC1	77*	-3
Cc1cccc(CNC(=O)c2nn(C)c3c2CN(C(=O)c2cccc(F)c2)CC3)c1	71*	-6
CC(=O)N1CCc2sc(C(=O)NCc3cccc(Cl)c3)cc2C1	5	-4
O=C1c2ccccc2C(=O)c2c1oc1c3c(ccc21)OCN(C1CCCCC1)C3	84*	27
CC(C)(C)C(O)CCNC(=O)c1ccc(C(F)(F)F)cc1 (configuration not stated)	-9	-18
CC1(C)C2CCC1(C)C(OC(=O)c1cc3cc([N+](=O)[O-])ccc3oc1=O)C2 (configuration not stated)	-2	-8
O=C(Nc1ccc(Cl)cc1)c1cc(S(=O)(=O)NC2CCCCCC2)ccc1F	22	78*
O=C(CN1CCc2ccccc2C1C(=O)N1CCCC1)N1CCC(Cc2ccccc2)CC1 (configuration not stated)	68*	-9
O=C(CSc1nc2ccccc2o1)NCCSCc1ccco1	.	63*
O=C(c1ccsc1)N1CCN(c2nnc3c(Cl)cccn23)CC1	32	-1
Cc1cc(Oc2ccc([N+](=O)[O-])cc2)nc(-n2nc(C)cc2C)n1	4	2
CCOc1cc(/C=C2\SC(=N)NC2=O)ccc1OC	11	-1
CCCc1ccc(OCC(=O)Nc2cc([N+](=O)[O-])ccc2C)cc1	-3	-5
Cc1ccc(NC(=O)c2cc(S(=O)(=O)NC3CCCC3)ccc2F)cc1Cl	20	-2
OCCNc1nc(NCc2ccc3c(c2)OCO3)nc2c1cnn2-c1ccc(F)cc1	67*	-8
CC1(C)C(C=C(Cl)Cl)C1C(=O)Nc1ccc([N+](=O)[O-])cc1 (configuration not stated)	99*	-6
CC1=CC(=O)C=CC1=NC(=NS(=O)(=O)c1ccc(C)cc1)c1ccccc1	58*	-9
O=C1CSC(c2cccs2)N1c1ccccc1F (configuration not stated)	-5	-6
O=C(Cc1ccccc1)Nc1cccc(NC(=O)Cc2ccccc2)n1	-4	65*
COc1ccc(N2CCC(CNS(=O)(=O)c3cccc(C(F)(F)F)c3)C2)cc1 (configuration not stated)	73*	-12
SMILES	mHTT-CaM PPI inh	Pf apPOL inh
Cc1cccc(N2CCN(C(=O)c3ccc4c(c3)N(C)C3CCCCN3C4=O)CC2)c1 (configuration not stated)	2	-1
CC1=C(C(=O)Nc2ccccn2)C(c2ccc(Cl)c([N+](=O)[O-])c2)C2=C(CCCC2=O)N1 (configuration not stated)	14	-6
Cc1ccc2[nH]c3c(c2c1)CCCC3NCCCOc1ccccc1 (configuration not stated)	100*	9
O=C1NC(c2ccc(O)cc2)Nc2sc3c(c21)CCCC3 (configuration not stated)	57*	-1
COc1ccc(OC)c(Nc2ncc3c(n2)CCN(Cc2cccc(OC)c2OC)C3)c1	47	-3
O=C(CSc1cccc2cccnc12)NC1CCCCC1	16	-2
O=c1[nH]c2cc(Cl)c(Cl)cc2nc1CN1CCN(c2ccccc2)CC1	52*	6
Cc1ccc(-n2nc3c(c2NC(=O)c2ccc(S(=O)(=O)N4CCCC4)cc2)CSC3)cc1	31	4
O=C(Nc1nc(-c2ccc(Cl)cc2)cs1)c1cncc(Br)c1	53*	0
O=C1CSC(=O)N1c1ccc(C(F)(F)F)cc1	.	8
CC(Oc1ccc(Cl)cc1Cl)C(=O)Nc1ccncc1 (configuration not stated)	-4	-4
CN(C)c1ccc2c(c1)OC(N)=C(C#N)C2c1ccc(F)c(Br)c1 (configuration not stated)	83*	-4
Cc1ccc(N2C(=O)CSC2c2ccc3c(c2)OCO3)cc1 (configuration not stated)	1	-2
N#C/C(=C\c1ccccc1/C=C(\C#N)c1ccc2c(c1)OCO2)c1ccc2c(c1)OCO2	73*	.
O=S(=O)(CS(=O)(=O)Oc1cc(Cl)cc(Cl)c1)Oc1cc(Cl)cc(Cl)c1	.	-10
COc1ccc(C(NC(=O)C(C)C)c2ccc3cccnc3c2O)cc1 (configuration not stated)	100*	10
O=C(NCc1ccccc1Cl)c1cnn2c1NC(c1ccco1)CC2C(F)(F)F (configuration not stated)	12	-2
Cc1c(Cc2ccccc2)sc(NC(=O)C(F)(F)F)c1C(N)=O	16	1
N#CCC[C@@H]1CC[C@]2(CCCN(C(=O)c3ccccc3)C2)O1	-12	-10
Cc1nn(C)c(C)c1Sc1ccc(Br)cc1	60*!	-3
Cc1ccc(N=Cc2cc([N+](=O)[O-])ccc2O)c(Br)c1	4	-3
Cc1cc(-c2ccccc2)nc2cc(C(=O)N3CCOCC3)nn12	5	-2
O=c1oc2c(-c3ccc([N+](=O)[O-])cc3)cc(O)cc2s1	9	2
COc1ccc(C)cc1N(CC(=O)Nc1cccc(Br)c1)S(C)(=O)=O	41	-4
O=C(Nc1cccc([N+](=O)[O-])c1)c1[nH]ncc1[N+](=O)[O-]	9	-3
SMILES	mHTT-CaM PPI inh	Pf apPOL inh
Cc1ccc2cccc(SCC(=O)Nc3ccc([N+](=O)[O-])cc3)c2n1	16	2
COc1ccccc1NC(=O)c1cc(S(=O)(=O)N2CCCc3ccccc32)ccc1F	0	-4
COc1ccc(C2c3sc(=O)[nH]c3SC3C4CCC(C4)C23)cc1 (configuration not stated)	38	-4
O=c1[nH]c2ccc(Br)cc2c(-c2ccccc2)c1C1=NNC(c2ccco2)C1 (configuration not stated)	100*	-2
CCCCCCN1C[C@H](n2cc(C3CC3)nn2)[C@@H](O)C[C@@H]1c1ccc(C)cc1	77*	-2
Nc1ccc(Cl)cc1C(O)c1ccccc1 (configuration not stated)	-2	-6
CN1C(=O)C2(NN=C(c3ccccc3)S2)c2cc(Br)ccc21 (configuration not stated)	100*	-3
CCCN(CCC)S(=O)(=O)c1ccc(C(=O)NN=Cc2ccc(N(C)CCC#N)cc2)cc1	.	-15
Cc1nc(-c2cccnc2)nc2c1CCC(=O)N2Cc1ccco1	22	3
O=C(NCc1ccccc1Cl)c1ccc2c(c1)N(Cc1ccc(F)cc1)C(=O)CS2	-23	-5
CCn1c(N2CCC(C(=O)Nc3cccc(OC)c3)CC2)cc(=O)n(C)c1=O	44	0
CCN(CC)CCNC(=O)CN1C(=O)/C(=C/c2cccc(Cl)c2)Sc2ccccc21	11	0
Cc1cc(C)c2[nH]c3c(c2c1)CC(NC(=O)C1CCCO1)CC3 (configuration not stated)	54*	-3
O=C(COC(=O)c1c(C(F)(F)F)cccc1C(F)(F)F)c1ccc(Cl)cc1	.	0
Cc1cccc(CNC(=O)c2nn(C)c3c2CN(C(=O)c2ccco2)CC3)c1	72*	2
O=C(CSc1nnc(NC(=O)Cc2ccc(F)cc2)s1)NO	-6	18
Cc1cc2c(cc1C)CSC(c1cccs1)SC2	.	1
O=C(Nc1ccc2c(c1)OCCO2)N1CCC2(CC1)Nc1cc(F)ccc1-n1cccc12	69*	-2
COc1ccc(OC)c(Nc2ncc3c(n2)CCN(Cc2cccc(C)c2)C3)c1	64*	-3
